# Only some compounds are listed: those with a hit (about 6.7% of all), similar ones and a draw of the others.
# T cruzi growth: T. cruzi proliferation inhibition. inhibition, % at 8.34 µM. 77,000 tested, 5.9% active. T. cruzi beta-gal in NIH3T3, GalScreen luminescence, 90 h. AID 624255;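 active = mean inhibition above about 93%, with at least 55% of replicates each passing it, limit read from the data, passing the limit was not always enough; inconclusive = only one of those two conditions holds; inactive = neither condition holds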
# Pf Dd2 inh: blocks growth of Plasmodium falciparum Dd2 parasites; P. falciparum Dd2 growth, SYBR Green, 72 h; hits give low values; 94,000 tested, 2.3% active; activity change, % at 10 µM; in the data active = activity change below about -80%; inconclusive = no clear call, values can overlap the other calls
# C diff growth: inhibitors of Clostridium difficile growth; 86,000 tested, 0.25% active; AID 1259249; Clostridium difficile clinical isolate growth, OD600, 24 h; hits give low values; growth activity, negative = inhibition, % at 16 µg/mL (by protocol);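 active = mean growth activity at or below -80% and every replicate also at or below -80%; inconclusive = mean at or below -80% but some replicate above -80%; inactive = mean growth activity above -80%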;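 also: 0% = DMSO wells and -100% = levofloxacin 16 µg/mL wells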
# Starred values were filed as active, the others as inactive; ? = inconclusive; nt = no result shown; ! = not active in a repeat.
SMILES,T cruzi growth,Pf Dd2 inh,C diff growth
CO[C@H]1CN(C)C(=O)c2ccc(NC(=O)CC(F)(F)F)cc2OC[C@H](C)N(C(C)=O)C[C@@H]1C,nt,36,-6
CCc1csc(N2[C@H](C#N)[C@H](c3ccccc3-c3ccc(F)cc3)[C@H]2CO)n1,nt,-93*,-1
COc1ccc(S(=O)(=O)N(C)C[C@H]2OCCCC[C@H](C)Oc3ccc(NC(=O)NC4CCCCC4)cc3C(=O)N([C@@H](C)CO)C[C@H]2C)cc1,67,-81*,4
C[C@@H]1CN([C@@H](C)CO)C(=O)c2c(c3ccccc3n2C)-c2ccccc2CO[C@@H]1CN(C)Cc1cccc2c1OCCCO2,nt,-85*,17
N#Cc1cccc(-c2ccc3c(c2)[C@H]2[C@H](CCN2Cc2ccncc2)[C@@H](CO)N3)c1,nt,-89*,-5
C[C@H]1CN([C@@H](C)CO)S(=O)(=O)c2ccc(C#CC3CC3)cc2O[C@@H]1CN(C)C(=O)c1cccc(F)c1,nt,-8,4
COc1ccc(-c2ccccc2[C@H]2[C@@H](C#N)N(C(=O)NC3CCCCC3)[C@H]2CO)cc1,nt,-90*,8
COc1ccc(NC(=O)Nc2ccc3c(c2)C(=O)N([C@@H](C)CO)C[C@H](C)[C@H](CN(C)S(=O)(=O)c2ccc(F)cc2)OCCCC[C@@H](C)O3)cc1,60,-85*,5
Cc1noc(C)c1S(=O)(=O)Nc1ccc2c(c1)C(=O)N([C@@H](C)CO)C[C@@H](C)[C@@H](CN(C)Cc1ccc(Cl)c(Cl)c1)OCCCC[C@@H](C)O2,94,-82*,7
COc1cccc(-c2cnc3c(c2)C(=O)N([C@@H](C)CO)C[C@@H](C)[C@@H](CN(C)CC2CC2)O3)c1,53,-53,nt
Cc1ccccc1S(=O)(=O)N1CCCCN2[C@H](CO)[C@H](c3ccc(-c4ccccc4)cc3)[C@H]2C1,66,-82*,34
CO[C@@H]1CN(C)C(=O)c2cc(NC(=O)Nc3ccccc3)ccc2OC[C@@H](C)N(CC2CC2)C[C@H]1C,-69,-4,nt
C/C=C/c1ccc([C@@H]2[C@@H](CO)N3CCCCN(C(=O)Nc4cc(F)ccc4F)C[C@@H]23)cc1,79,-43,8
COCC#Cc1ccc([C@H]2[C@H](CO)N3C(=O)CN(C(=O)CN4CCOCC4)C[C@@H]23)cc1,nt,-85*,2
CO[C@@H]1CN(C)C(=O)c2cc(NC(=O)c3cc(C)on3)ccc2OC[C@H](C)N(C)C[C@@H]1C,-65,35,nt
CC(C)NC(=O)N(C)C[C@@H]1Oc2ccc(N(C)C)cc2C(=O)N([C@@H](C)CO)C[C@@H]1C,7,8,-1
O=C(Nc1ccc(Cl)c(Cl)c1)N[C@H]1CC[C@H](CCn2cc(C3CC3)nn2)O[C@H]1CO,nt,-68,-2
CN(C)C(=O)C[C@@H]1CC[C@H]2[C@@H](COC[C@@H](O)CN2CC2CC2)O1,8,13,0
CNC(=O)C[C@@H]1CC[C@H]2[C@@H](COc3ccc(NC(=O)c4cccc(F)c4)cc3C(=O)N2C)O1,-4,0,3
COc1ccc(-c2cnc3c(c2)C(=O)N([C@@H](C)CO)C[C@H](C)[C@H](CN(C)S(=O)(=O)c2ccc(OC)cc2)O3)cc1,85,-83*,nt
CCCC#Cc1ccc2c(c1)O[C@@H](CN(C)C(=O)c1ccccc1F)[C@@H](C)CN([C@@H](C)CO)S2(=O)=O,75,-83*,18
CO[C@H]1CN(C)C(=O)c2ccc(NC(=O)C3CC3)cc2OC[C@@H](C)N(C(=O)C2CCCCC2)C[C@@H]1C,-62,-73,0
C[C@H](CO)N1C[C@H](C)[C@@H](CN(C)Cc2ccncc2)Oc2ncc(C#CCN(C)C)cc2C1=O,-25,46,0
C[C@@H]1CN([C@@H](C)CO)C(=O)Cc2cc(NC(=O)Nc3ccc4c(c3)OCO4)ccc2O[C@H]1CN(C)Cc1ccc(C(=O)Nc2ccccc2N)cc1,47,-14,6
C[C@H](CO)N1C[C@H](C)[C@H](CN(C)C(=O)Nc2ccccc2F)Oc2cc(-c3cccc(C#N)c3)ccc2S1(=O)=O,90,-68,2
SMILES,T cruzi growth,Pf Dd2 inh,C diff growth
COc1ccc2c3c([nH]c2c1)[C@H](CO)N(CC1CC1)CC31CCN(Cc2ccccc2F)CC1,nt,-85*,16
C[C@@H]1CN([C@@H](C)CO)C(=O)c2cc(C#Cc3ccc(F)cc3)cnc2O[C@H]1CN(C)C(=O)Nc1ccc(F)cc1,17,-27,nt
COc1ccc(NC(=O)N2CC[C@@H]3[C@H]2c2cc(Br)ccc2N(C)[C@H]3CO)cc1,46,-9,7
Cc1noc(C)c1NC(=O)N(C)C[C@@H]1Oc2ccc(N(C)C)cc2CC(=O)N([C@@H](C)CO)C[C@@H]1C,-15,40,-1
O=C(c1ccc(F)cc1)N1CCCCN2[C@H](CO)[C@H](c3ccc(/C=C/c4ccccc4)cc3)[C@H]2C1,61,-46,37
C[C@@H]1CN([C@@H](C)CO)S(=O)(=O)c2ccc(-c3ccncc3)cc2O[C@@H]1CN(C)Cc1cccnc1,68,3,2
O=C(Nc1ccc(F)cc1)N1[C@@H]2CNC[C@H]1C2c1ccc(/C=C/c2ccccc2)cc1 (stereo partly drawn),nt,-9,-101*!
O=C(Nc1cccc(Cl)c1)N1[C@@H]2CNC[C@H]1C2c1ccc(/C=C/c2ccccc2)cc1 (stereo partly drawn),nt,-68,-95*!
CC(C)NC(=O)N(C)C[C@@H]1Oc2c(NC(=O)c3ccncc3)cccc2C(=O)N([C@H](C)CO)C[C@H]1C,nt,6,-1
N#Cc1ccc(-c2ccc([C@H]3[C@@H](CO)N4C(=O)CN(C(=O)Cc5ccccc5)C[C@@H]34)cc2)cc1,nt,-85*,-1
C[C@H]1CN([C@@H](C)CO)C(=O)c2ccccc2-c2ccccc2CO[C@H]1CN(C)S(=O)(=O)c1cccc(F)c1,15,-16,1
CC(C)NC(=O)Nc1ccc2c(c1)CC(=O)N([C@H](C)CO)C[C@H](C)[C@H](CN(C)Cc1ccc(Oc3ccccc3)cc1)O2,71,-42,-8
O=C(Cc1ccccc1)N[C@H]1C=C[C@@H](CC(=O)N2CCOCC2)O[C@@H]1CO,-20,-9,nt
COc1ccc2c3c(n(C)c2c1)[C@H](CO)N(C(=O)C1CC1)CC31CN(C(=O)C2CCOCC2)C1,nt,-87*,-1
O=C(Cc1ccncc1)Nc1ccc2c(c1)[C@H]1C[C@@H](CC(=O)N3CCCCC3)O[C@@H](CO)[C@H]1O2,12,16,0
CO[C@H]1CN(C)C(=O)c2cc(NC(=O)C3CC3)ccc2OC[C@@H](C)N(Cc2ccccc2)C[C@H]1C,-63,-35,-5
COCC(=O)N1CCCCN2[C@H](C1)[C@@H](c1ccc(-c3ccc(OC)cc3)cc1)[C@@H]2CO,66,8,-2
